Structures are written as SMILES. Compounds without any hit were thinned out: in the full panel of roughly 83,000, 20% have a hit.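 Treatment: one concentration, 48 hours, 96-well format. Scoring: percent growth, with anything below 10 considered active.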 Values without a mark were called inactive. Calls of active or inactive are those of the source.

In the assay the test system is OVCAR-5 ovarian. Briefly: NCI-60 one-dose screen, 48 h (100 = growth as untreated, 0 = no growth, -100 = all killed). The following applies: 10 µM unless noted.
For the compound `CC(=O)OC[C@]12CC[C@@H]([C@@H](C)c3nnc(-c4ccncc4)o3)[C@@H]1[C@H]1CC[C@@H]3[C@@]4(C)CC[C@H](OC(C)=O)C(C)(C)[C@@H]4CC[C@@]3(C)[C@]1(C)CC2`, the growth was 109%.
Take `CN(Cc1ccccc1)c1nc(Cl)c(C2CC(c3ccccc3)=NN2c2ccccc2)s1` (stereo not drawn): the growth was 104%.
The result for `CSc1nc(C)c([N+](=O)[O-])c(N)n1` reads 118%; that for `CN1CCN(Cc2ccc(NC(=O)c3cncc(C#Cc4cnc(N)c5ccc(F)cc45)c3)cc2C(F)(F)F)CC1`, 44.7%.
Turning to `CN1CCN(C(=O)[C@@]2(C)CC[C@]3(C)CC[C@]4(C)C(=CC[C@@H]5[C@@]6(C)CCC(=O)NC(C)(C)[C@@H]6CC[C@]54C)[C@@H]3C2)CC1`, the growth was 83.8%.
The result for `COc1ccc(/C=C2\CN(C(=O)C(Cl)Cl)C/C(=C\c3ccc(OC)cc3)C2=O)cc1` reads 9.63% (active).
In the case of `O=C(NNc1cnccn1)c1nc2cc(F)ccc2n2cccc12`, the growth is 31.2%.
Consider `COc1cc(/C=C2\CN(S(=O)(=O)c3ccccc3)C/C(=C\c3cc(CN4CCCCC4)c(O)c(OC)c3)C2=O)cc(CN2CCCCC2)c1O`, for which the growth is -66.6% (active).
On to `COc1ccc(/C=C/C(c2cc(OC)c(OC)c(OC)c2)n2ccnc2)cc1O` (stereo not drawn), for which the growth is 103%.
For `C/C=C(/C)n1cnc2c(Nc3ccccn3)nc(Cl)nc21` the value was 98.4%; for `Oc1ccc(/C=C/c2ccc(O)cc2)cc1`, 135%; for `C#CCOc1cccc(-c2ncnc3cc(NC(=O)C=C)ccc23)c1`, 38.5%.
On to `CCOC(=O)c1nn(CC(O)c2ccccc2)c(NC(=O)Nc2cccc(F)c2)c1C` (stereo not drawn), for which the growth is 107%.
On to `O=C(N/N=C\c1ccccc1S(=O)(=O)O)N/N=C/c1ccccc1S(=O)(=O)O`, for which the growth is 97.1%.
The result for `CC[C@]12C=CCN3CC[C@@]4(c5ccc(OC)cc5N(C)[C@H]4[C@@](O)(C(=O)OC)[C@@H]1OC(=O)CCC[P+](c1ccccc1)(c1ccccc1)c1ccccc1)[C@@H]32` reads 21.4%; that for `CCCn1nc(C(=O)N(C)Cc2ccccc2)c2c1CCC(N1CCc3ccccc31)C2` (stereo not drawn), 92.2%; that for `C=C1C(=O)O[C@H]2[C@H]1CC/C(COC(=O)/C=C\C(=O)NCc1ccc(Cn3c(=O)sn(CCCl)c3=O)cc1)=C\CC[C@@]1(C)O[C@@H]21`, 91%.
On to `COC(=O)c1ccc(NC(=O)Nc2ccc(C(=O)OC)cc2)cc1`, for which the growth is 102%.
For `O=C(O)c1cn(C2CC2)c2cc(N3CCN(C(=O)Nc4nc(-c5ccc(Br)cc5)cs4)CC3)c(F)cc2c1=O`, the growth is 32.5%.
Turning to `NC(=O)c1c(NC(=O)c2cccc(C(F)(F)F)c2)sc2c1CCC(=O)C2`, the growth was 12.8%.
For `CC1=C(C(=O)Nc2ccccc2)C(c2ccc3c(c2)OCO3)NC(=S)N1` (stereo not drawn) the value was 115%; for `NS(=O)(=O)c1ccc(-c2cc(-c3nnc(SCC(=O)Nc4ccc(C(=O)/C=C/c5ccc(Cl)cc5)cc4)n3-c3ccccc3)c3ccccc3n2)cc1`, 93.1%.
For the compound `COC(=O)c1cc(Br)ccc1O`, the growth was 100%.
For `C=C1C(=O)O[C@H]2[C@H]1CC/C(COC(=O)/C=C/C(=O)OC/C1=C/CC[C@@]3(C)O[C@H]3[C@H]3OC(=O)C(=C)[C@@H]3CC1)=C\CC[C@@]1(C)O[C@@H]21` the value was 88.8%.
For `CNC1=CC(=O)c2c(C(=O)OC)c(C)[n+]([O-])c(C)c2C1=O` the value was 96.1%.
The result for `O=C(Nc1ncccc1OCc1ccccc1)NC1CCCCCC1` reads 95%.
Consider `O=C1/C(=C\c2cccc3nccnc23)SC(=S)N1CCc1ccc(O)cc1`, for which the growth is 104%.
As for `O=C1/C=C/[C@@H](O)[C@@H]2C[C@@H](O)C[C@H]2/C=C/CCC[C@@H](O)CCO1`, the growth was 113%.
The result for `Cc1ccc(CNc2c3ccccc3nc3ccccc23)cc1` reads 38.1%; that for `Cc1ccnc(Nc2ccc([N+](=O)[O-])c(NCCN3CCOCC3)n2)c1`, 99.1%; that for `CSc1nn2c(-c3ccc4ccccc4c3)ccnc2c1C#N`, 46.7%.
As for `COc1cc2nc3sc(C(=O)Nc4ccc(C(=O)OC(C)C)cc4)c(C(=O)Nc4ccc(Cl)cc4C)n3c(=O)c2cc1OC`, the growth is 70%.
On to `COC(=O)/C=C1/SC(=Nc2ccc([N+](=O)[O-])cc2)N(CCc2c[nH]c3ccc(O)cc23)C1=O`, for which the growth is 86.4%.

The record behind these values is PubChem BioAssay (NCI).
